Source: PubChem
UHRF1 binding – UHRF1 methyl-DNA binding inhibition. Q96T88. UHRF1 binding to methylated oligo, TR-FRET. inhibition, % at 4.4 µM. hit rate 0.75% among 370,000; in the data active = inhibition above about 21%;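 also: UHRF1 SRA domain binding a hemimethylated CpG hairpin DNA probe; 0% = median of test compound wells and 100% = reference inhibitor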
Casp6 inh – inhibitors of human caspase-6. P55212. purified caspase-6, Z-VEID-R110 cleavage fluorescence. inhibition, % at 12.5 µM. hit rate 0.53% among 350,000;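 active = mean inhibition across replicates at least about 35%, with every replicate also reaching that limit, limit read from the data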;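 also: 0% = median of neutral control wells and 100% = no fluorescence left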
LEDGF integ inh – blocks HIV-1 LEDGF/p75-dependent DNA integration; TR-FRET IN-LEDGF/p75 DNA integration, Eu/Cy5; inhibition, % at 3.7 µM; hit rate 0.64% among 370,000; AID 743269;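 active = inhibition above the screen-wide mean plus 3 SD, cut at about 13% in these data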;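 also: signal is the Cy5 over europium emission ratio at 671 and 618 nm; 0% = plate median of compound wells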
MBD2 inh – blocks human MBD2 binding to methylated DNA; Q9UBB5; TR-FRET, MBD2 binding to methylated oligonucleotide; inhibition, % at 4.4 µM; hit rate 0.31% among 370,000; AID 686964; in the data active = inhibition above about 13%
Target sequence (Q9UBB5 whole entry, looked up): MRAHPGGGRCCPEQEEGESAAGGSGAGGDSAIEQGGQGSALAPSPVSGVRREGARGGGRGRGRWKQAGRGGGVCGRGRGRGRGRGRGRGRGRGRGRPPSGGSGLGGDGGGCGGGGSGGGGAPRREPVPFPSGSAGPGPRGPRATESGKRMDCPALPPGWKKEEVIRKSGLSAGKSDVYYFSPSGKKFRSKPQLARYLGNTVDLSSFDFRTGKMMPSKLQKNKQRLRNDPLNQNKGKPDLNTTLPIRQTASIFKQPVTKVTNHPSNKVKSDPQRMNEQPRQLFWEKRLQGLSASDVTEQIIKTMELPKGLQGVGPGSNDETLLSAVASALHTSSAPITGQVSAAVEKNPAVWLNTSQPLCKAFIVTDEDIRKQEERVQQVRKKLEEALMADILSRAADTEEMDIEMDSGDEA
* marks the source's active call; other numbers are inactive results. Compounds with a hit are over-represented: about 1.4% of the library has one in this group of screens.

Screening COC(=O)C1CSc2[nH]c(=O)sc2C1c1ccc(OC)c(OC)c1 (configuration not stated) returned UHRF1 binding -2, LEDGF integ inh -1 and MBD2 inh 8.
CN1CCN(C(=O)C[C@@H]2CC[C@@H](NC(=O)Cc3ccccn3)[C@@H](CO)O2)CC1 was read as Casp6 inh 0.
For CC(=O)N(C)C[C@H]1Oc2cc(-c3cncnc3)ccc2S(=O)(=O)N([C@@H](C)CO)C[C@H]1C the results were Casp6 inh 0.
`COc1cc(NCCCNC(C)C)c2nccc(C)c2c1` gave UHRF1 binding -3, Casp6 inh 88*, LEDGF integ inh 12 and MBD2 inh -9.
COc1cccc(N2CCN(C(=O)c3ccc(CS(=O)c4ccccc4C)o3)CC2)c1 (configuration not stated) was read as UHRF1 binding 1, Casp6 inh 2, LEDGF integ inh 2 and MBD2 inh 2.
`COC(=O)C[C@@H]1C=C[C@@H](NS(=O)(=O)c2ccccc2F)[C@@H](CO)O1` gave Casp6 inh -2.
For CO[C@@H]1CN(C)C(=O)c2ccc(NS(=O)(=O)c3cn(C)cn3)cc2OC[C@@H](C)N(CC2CC2)C[C@@H]1C the results were Casp6 inh -5.
For COc1ccc(NC(=O)N(C)C[C@@H]2Oc3ccc(NC(=O)Nc4ccc5c(c4)OCO5)cc3C(=O)N([C@@H](C)CO)C[C@H]2C)cc1 the results were Casp6 inh 0.
Cc1ccc2ncccc2c1[N+](=O)[O-] was read as UHRF1 binding -5, Casp6 inh 1, LEDGF integ inh 3 and MBD2 inh -3.
`COC(=O)c1c(C(=O)OC)c(C)n(Cc2ccco2)c1C` gave UHRF1 binding 13, LEDGF integ inh 0 and MBD2 inh 5.
O=C(NC1(O)C(=O)c2ccccc2C1=O)c1ccccc1 was read as UHRF1 binding -1, LEDGF integ inh 10 and MBD2 inh -7.
Screening O=C(CN1C(=O)S/C(=C\c2ccc(-c3cc(C(=O)O)ccc3Cl)o2)C1=O)Nc1ccc2c(c1)OCO2 returned UHRF1 binding 17, Casp6 inh 1, LEDGF integ inh 18* and MBD2 inh 6.
`CO[C@@H](CN(C)S(=O)(=O)c1ccc(C)cc1)[C@H](C)CN(Cc1ccccc1Cl)[C@H](C)CO` gave Casp6 inh 4.
`O=C(NCC1CC1)c1ccc(-n2ccnc2)c2ccoc12` gave UHRF1 binding 25*, Casp6 inh 5, LEDGF integ inh 10 and MBD2 inh 9.
For COc1ccc(C2/C(=C(/O)c3ccc(C)cc3)C(=O)C(=O)N2CC2CCCO2)cc1OC (configuration not stated) the results were UHRF1 binding 22*, Casp6 inh -2, LEDGF integ inh 1 and MBD2 inh 6.
Screening Cc1nn(-c2ccccc2)c(N)c1C1(O)C(=O)N(C(C)C)c2ccccc21 (configuration not stated) returned UHRF1 binding -2, Casp6 inh 2, LEDGF integ inh -2 and MBD2 inh 1.
Screening O=C(Cc1cccs1)N(c1ccc(F)cc1)C1(C(=O)NC2CCCCC2)CCCC1 returned UHRF1 binding 27*, Casp6 inh 1, LEDGF integ inh 0 and MBD2 inh 4.
Screening COc1ccccc1OCC(=O)Nc1cc(S(=O)(=O)N2CCCCC2)ccc1N1CCCCC1 returned UHRF1 binding 27*, Casp6 inh -2, LEDGF integ inh -2 and MBD2 inh 10.
Screening OCCNc1c2ccccc2nc2c(F)c(F)c(F)c(F)c12 returned UHRF1 binding -9, LEDGF integ inh -2 and MBD2 inh 0.
Screening Cc1ccc2cccc(OC(=O)/C=C\c3ccccc3)c2n1 returned UHRF1 binding 27*, Casp6 inh 2, LEDGF integ inh 3 and MBD2 inh 6.
CCOc1nc(C)cc(C)c1S(=O)(=O)c1ccc(Cl)cc1 was read as UHRF1 binding 25*, Casp6 inh -2, LEDGF integ inh 1 and MBD2 inh 7.
CC(C)NC(=O)N(C)C[C@H]1OCCCC[C@H](C)Oc2ccc(NS(=O)(=O)c3ccccc3)cc2C(=O)N([C@H](C)CO)C[C@H]1C was read as UHRF1 binding 22*, Casp6 inh -2, LEDGF integ inh 5 and MBD2 inh 7.
For CCc1nc2c(c(=O)c3ccccc3n2C)c(=O)n1C1CCCCCC1 the results were UHRF1 binding 59*, LEDGF integ inh -2 and MBD2 inh 1.
Screening CCOc1ccc(NC(=O)CN(C)C(=O)c2ccccc2Cc2ccccc2)cc1OCC returned UHRF1 binding 21*, Casp6 inh 12, LEDGF integ inh 3 and MBD2 inh 5.
